For experiment [1], the system named is Zika virus NS2B-NS3 protease. Kind of experiment: Primary screen GU AMC qHTS for Zika virus inhibitors (AID 1347154).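 Note: 0% = no-inhibitor control and -100% = no-enzyme control; nearly all actives have a fitted effect of over 70% in size.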 The gist of the method:
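Fluorogenic AMC-substrate cleavage by noncovalent NS2B-NS3 protease complex (25 nM, pH 8.0 Tris buffer with Tween 20) followed for 15 minutes at room temperature (~20% conversion). Percent inhibition from ex340/em450 signal change, fitted by 4-parameter Hill equation.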
A general note: In qHTS, concentration-response curves come from the screen itself.

The target in experiment [2] is Cytochrome P450 1A2 (Homo sapiens) (UniProt P05177). Kind of experiment: p450-cyp1a2 (AID 410; calls by dose curve; note: potency is the fitted concentration of half-maximal effect;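 for activity change, negative = inhibition: -100% = full effect of reference inhibitor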). A digest of the protocol: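 Read-out is luminescence from luciferin produced by CYP1A2 demethylation of Luciferin-ME (100uM, at Km). Detection reagent stopped the 60 min NADPH-dependent reaction; signals were normalized to 57 uM furafylline.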
In experiment [3] the target is Glucocorticoid receptor (Homo sapiens) (UniProt P04150). Kind of experiment: GR-EFC Redistribution (AID 451; calls by dose curve; note: potency is the fitted concentration of half-maximal effect). The note with it: CHO-K1 GR-EFC translocation, beta-gal luminescence, 2 h. The gist of the method:
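Translocation of GR-ED fusion to nuclear EA restores b-gal, read by luminescence after 1 h room-temperature detection. Engineered CHO-K1 biosensor cells, 1,000/well, exposed 2 h at 37 C to titrations up to 46 uM final.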

The target of experiment [4] is Mitogen-activated protein kinase 10 (Mus musculus) (UniProt Q61831). Kind of experiment: JNK3 AlphaScreen Assay (AID 530; active = well fitted curve in either direction with a large enough effect, not every such curve was filed as active;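 note: kinase came from lysate of stimulated human HepG2 cells; signal reports phosphorylation of biotinylated GST-cJun 1-79 at Ser73 with 10 µM ATP; series mostly up to about 57 µM; % is set by controls: 0 for no effect and ±100 for the full control effect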). A digest of the protocol:
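Kinase buffer: 20 mM Tris-HCl pH 7.6, 10 mM MgCl2, 1 mM DTT, 0.1 mM Na3VO4, 0.01% Tween-20; ATP 10 uM. Substrate biotin-GST-cJun(1-79), enzyme from activated HepG2 lysates. Detection by Ser73 phospho-antibody AlphaScreen.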
(In general: Bead proximity is the source of the signal in Alpha formats.)

Experiment [5] concerns the target 3',5'-cyclic-AMP phosphodiesterase 4B (Homo sapiens) (UniProt Q07343). Description: qHTS Assay for Inhibitors of PDE-IV (AID 607; active = well fitted activation curve with a large enough effect in the main read-out, with a control signal flat, not every such curve was filed as active; note: % of control where 0% means no effect). A digest of the protocol:
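ACTOne HEK293 cells carry a modified cAMP-gated CNG channel and express endogenous PDE4; plated 1000 cells/well, compounds up to 22.9 uM final. Membrane-potential dye fluorescence (ex 535/em 590) was read; parental cells received 10 uM forskolin + 100 uM RO 20-1724.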

Experiment [6] deals with Guanine nucleotide-binding protein G(i) subunit alpha-1 (Homo sapiens) (UniProt P63096). Kind of experiment: qHTS Assay for Inhibitors of RGS12 GoLoco Motif Activity (Green Fluorophore) (AID 879).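 Note: 0% = labeled peptide with Gαi1 and full inhibition = labeled peptide alone without protein; negative values mean loss of peptide binding seen as reduced polarization.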 The gist of the method:
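A drop in FITC polarization marked displacement of the FITC-tagged RGS12 GoLoco peptide (10 nM) from Gαi1 (50 nM). Compounds were incubated 10 min at room temperature in Tris pH 7.5 buffer containing 150 mM NaCl, 0.1 mM GDP and 0.05% NP40; unlabeled peptide titration served as control.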

Experiment [7] concerns the target Cytochrome P450 2C9 (Homo sapiens) (UniProt P11712). Description: qHTS Assay for Inhibitors and Substrates of Cytochrome P450 2C9 (AID 883). Note: potency is the fitted concentration of half-maximal effect; nearly all actives have a fitted effect of over 60% in size. A digest of the protocol:
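Inhibition of CYP2C9 is scored as loss of luminescence, with 57uM sulphaphenazole defining 100% inhibition. Substrate Luciferin-H is used at 100uM, equal to its KM; enzyme at 10nM in 25mM KPO4, 60 min at 37C with NADPH regeneration.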

The target of experiment [8] is Cytochrome P450 2C19 (Homo sapiens) (UniProt P33261). Kind of experiment: qHTS Assay for Inhibitors and Substrates of Cytochrome P450 2C19 (AID 899). Note: potency is the fitted concentration of half-maximal effect; nearly all actives have a fitted effect of over 60% in size. The gist of the method: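 5nM enzyme + 10uM Luciferin-H EGE (=KM), 50mM KPO4; cpd pin-transferred, 10 min 37C; NADPH regen, 60 min 37C; stopped w/ luciferin detection reagent, 20 min; luminescence. Normalized to 57uM ketoconazole (AC100).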

The nature of experiment [9]: qHTS Assay for Identification of Small Molecule Antagonists for Thrombopoietin (TPO) Signaling Pathway (AID 918). Note: potency is the fitted concentration of half-maximal effect; nearly all actives have a fitted effect of over 60% in size. The note with it: TPO-dependent cell signaling reporter, antagonist mode. A digest of the protocol:
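Antagonist mode at EC50 TPO (26 pM) in IL-3-free medium; murine Ba/F3 cells with human TPO receptor and GPIIb-promoter luciferase, 24 hrs at 37 C before luminescent detection.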

Experiment [10] has as its target Pyruvate kinase (Leishmania mexicana) (UniProt Q27686). Kind of experiment: qHTS Validation Assay for Inhibitors of Leishmania Mexicana Pyruvate Kinase (AID 945).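 Note: 0% = DMSO only neutral control wells.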 The gist of the method:
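Purified LmPYK (E451W mutant, 0.2 nM) was incubated 1 h at room temperature with 0.5 mM PEP and 0.1 mM ADP in 50 mM imidazole pH 7.2, 50 mM KCl, 7 mM MgCl2; ATP formed was read by PKLight luminescence, normalized to DMSO wells.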

In experiment [11] the target is Pyruvate kinase PKM (Homo sapiens) (UniProt P14618). Description: qHTS Assay for Activators of Human Muscle Pyruvate Kinase (AID 954; active = well fitted curve in the direction sought with a large enough effect, not every such curve was filed as active;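 note: 0% = uninhibited enzyme and -100% = no enzyme or full thiadiazolimine inhibition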). The gist of the method:
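A coupled luminescent readout tracked ATP made from ADP by purified PKM2. Final conditions included 0.1 nM enzyme, PEP and ADP at 0.5 and 0.1 mM, pH 7.2 imidazole buffer with BSA, and a one-hour room-temperature reaction.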

Experiment [12] addresses Alpha-galactosidase A (Homo sapiens) (UniProt P06280). Kind of experiment: Counterscreen for Glucocerebrosidase Inhibitors: qHTS Assay for Human alpha-Galactosidase at pH 4.5 (AID 992). Note: 0% is about no effect. A digest of the protocol:
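Citrate buffer pH 4.5, Tween-20 0.005%. Enzyme 2 nM, substrate 80 uM, 20 min RT. Stop pH 10. Fluorescence Ex 365/Em 440. AC50 by Hill fit.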

The target in experiment [13] is alpha-glucosidase (Oryza sativa, rice) (UniProt Q653V4). Description: Counterscreen for Glucocerebrosidase Inhibitors: qHTS Assay for Rice alpha-Glucosidase at pH 5.0 (AID 997).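 Note: 0% = full activity with enzyme and -100% = basal without enzyme.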 A digest of the protocol:
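Endpoint fluorogenic assay at pH 5.0: compounds (0.7 nM to 77 uM) titrated against 4 nM rice enzyme and 400 uM 4-MU-alpha-glucoside for 20 min at room temperature; NaOH/glycine stop, read ex 365/em 440 nm, Hill-fitted AC50.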
For orientation: The purpose of a counterscreen is to sort out artefacts and off-target activity.

Experiment [14] concerns the target Alpha-galactosidase (Coffea arabica) (UniProt Q42656). Description: Counterscreen for Glucocerebrosidase Inhibitors: qHTS Assay for Coffee Bean alpha-Galactosidase at pH 5.9 (AID 998).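 Note: plate controls were uninhibited enzyme for no effect and no-enzyme basal signal for full effect.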 The gist of the method:
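Fluorogenic 4-MU substrate hydrolysis, 80 uM substrate and 2 nM coffee bean alpha-galactosidase, pH 5.9 citrate buffer, 20 min at room temperature, then NaOH/glycine stop. Titration 0.7 nM–77 uM, normalized to no-enzyme and enzyme controls, AC50 via Hill equation.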

The target in experiment [15] is Ubiquitin carboxyl-terminal hydrolase 1 (Homo sapiens) (UniProt O94782). Kind of experiment: Inhibitors of USP1/UAF1: Pilot qHTS (AID 504865).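 Note: rhodamine fluorescence freed from ubiquitin-rhodamine substrate followed over time; top concentration of the series differs between compounds; % is set by controls: 0 for no effect and ±100 for the full control effect; nearly all actives have a fitted effect of over 35% in size.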 The gist of the method: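 USP1/UAF1 complex at 1 nM preincubated 15 min at room temperature with compound, then Ub-Rho substrate added at 150 nM final. Fluorescence (480/540 nm) read kinetically in 50 mM HEPES pH 7.8, 0.5 mM EDTA, 1 mM TCEP, 0.1 mg/ml BSA, 0.01% Tween-20.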

Experiment [16] can be described thus: Confirmatory qHTS for small molecule stabilizers of the endoplasmic reticulum resident proteome: Secreted ER Calcium Modulated Protein (SERCaMP) assay (AID 1508628). Note: nearly all actives have a fitted effect of over 40% in size. Note: potency is the fitted concentration of half-maximal effect. A digest of the protocol:
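GLuc-SERCaMP-expressing SH-SY5Y cells, pretreated 16 h with compound, are challenged with thapsigargin to empty ER calcium stores; after 4 h, coelenterazine is added directly to the medium and luminescence is imaged.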

Experiment [17] can be described thus: Cell Viability qHTS for small molecule stabilizers of the endoplasmic reticulum resident proteome (AID 1508629).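 Note: human SH-SY5Y neuroblastoma cells carrying the GLuc-SERCaMP reporter; compound exposure about 46 h in total before the viability read; % is set by controls: 0 for no effect and ±100 for the full control effect.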 Particulars: cell viability counter-screen, 100 nM thapsigargin for final 4 h.
Experiment [18] addresses Glucocorticoid receptor (Homo sapiens) (UniProt P04150). Kind of experiment: GR-GFP Redistribution (AID 450;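 active = compounds whose dose series gives a full or clear partial fitted curve of increased nuclear translocation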; note: potency is the fitted concentration of half-maximal effect). The note with it: U2OS GR-GFP nuclear translocation, laser cytometry, 2 h.
Experiment [19] deals with Cytochrome P450 3A4 (Homo sapiens) (UniProt P08684). Kind of experiment: qHTS Assay for Activators of Cytochrome P450 3A4 (AID 885). Note: nearly all actives have a fitted effect of over 65% in size. The gist of the method:
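CYP3A4 activity: Luciferin-PPXE O-dealkylation, 25uM substrate, 200mM KPO4, RT throughout. Read-out is luciferase luminescence; higher values reflect activation.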

Experiment [20] concerns the target DNA dC->dU-editing enzyme APOBEC-3G (Homo sapiens) (UniProt Q9HC16). Kind of experiment: qHTS for inhibitors of Vif-A3G interactions: Validation (AID 588379). Note: 0% is about no effect. The gist of the method: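 Yellow fluorescence (Ex 488, Em 500-530) of Vif-coexpressing HeLa A3G-eYFP cells, scanned by Acumen cytometer, reports blocked A3G degradation. Cells plated at 700/well overnight at 37 deg C before compound addition, then a further overnight compound incubation at 37 deg C.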

The structures appear in SMILES notation. Where “and” joins values, the source holds several entries; their conditions need not be identical. Identical values can stand only once. Results filed as inconclusive are left out. Where a structure was tested more than once in an assay, its records may differ in their call. Calls of active or inactive are those of the source. Unless noted, calls come from the whole dose curve; as a rule, active = well fitted curve in the direction sought with a large enough effect; inconclusive = small, poorly fitted or top-dose-only effect, or another doubt; inactive = no such curve, though single readings can be large; an effect the other way counts as inactive or inconclusive. Some results are limits rather than exact numbers.

We go through seven compounds from PubChem BioAssay (NCATS).

Sequence of Glucocorticoid receptor (Homo sapiens) (P04150 whole entry, looked up, the tested form may be a part): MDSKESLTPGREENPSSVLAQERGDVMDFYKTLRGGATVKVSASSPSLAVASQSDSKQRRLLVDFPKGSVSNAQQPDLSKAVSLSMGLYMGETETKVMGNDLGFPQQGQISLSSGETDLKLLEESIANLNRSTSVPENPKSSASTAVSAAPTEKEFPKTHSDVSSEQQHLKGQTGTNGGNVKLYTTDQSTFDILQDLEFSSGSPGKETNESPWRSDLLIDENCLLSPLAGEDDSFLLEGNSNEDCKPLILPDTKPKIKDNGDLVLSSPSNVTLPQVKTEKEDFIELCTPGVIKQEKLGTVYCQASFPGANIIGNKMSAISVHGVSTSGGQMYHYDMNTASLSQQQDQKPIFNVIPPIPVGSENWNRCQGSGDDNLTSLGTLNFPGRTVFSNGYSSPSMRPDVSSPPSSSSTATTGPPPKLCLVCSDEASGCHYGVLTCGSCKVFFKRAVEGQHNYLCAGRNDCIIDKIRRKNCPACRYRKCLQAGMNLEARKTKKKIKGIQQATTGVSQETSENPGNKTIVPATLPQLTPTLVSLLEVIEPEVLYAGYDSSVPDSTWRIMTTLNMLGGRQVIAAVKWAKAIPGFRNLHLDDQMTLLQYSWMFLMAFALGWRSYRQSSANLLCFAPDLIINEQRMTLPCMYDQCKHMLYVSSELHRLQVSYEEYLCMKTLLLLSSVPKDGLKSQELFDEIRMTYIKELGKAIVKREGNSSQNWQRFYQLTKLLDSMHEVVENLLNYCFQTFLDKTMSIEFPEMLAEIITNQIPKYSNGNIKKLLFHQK
Sequence of Cytochrome P450 1A2 (Homo sapiens) (P05177 whole entry, looked up): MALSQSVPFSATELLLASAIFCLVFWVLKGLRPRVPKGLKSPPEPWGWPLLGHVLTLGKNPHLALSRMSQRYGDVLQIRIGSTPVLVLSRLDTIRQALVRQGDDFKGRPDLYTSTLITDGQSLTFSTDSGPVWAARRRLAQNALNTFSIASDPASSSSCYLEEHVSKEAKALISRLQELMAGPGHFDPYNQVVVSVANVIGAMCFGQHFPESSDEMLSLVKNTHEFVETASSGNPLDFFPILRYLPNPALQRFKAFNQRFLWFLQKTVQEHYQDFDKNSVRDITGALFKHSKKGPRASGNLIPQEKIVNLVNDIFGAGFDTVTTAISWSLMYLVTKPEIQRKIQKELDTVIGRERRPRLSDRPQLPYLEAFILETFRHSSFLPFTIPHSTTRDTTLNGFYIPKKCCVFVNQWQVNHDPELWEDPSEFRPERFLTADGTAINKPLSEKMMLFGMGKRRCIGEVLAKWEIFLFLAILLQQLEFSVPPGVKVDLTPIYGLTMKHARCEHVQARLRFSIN
Sequence of 3',5'-cyclic-AMP phosphodiesterase 4B (Homo sapiens) (Q07343 whole entry, looked up): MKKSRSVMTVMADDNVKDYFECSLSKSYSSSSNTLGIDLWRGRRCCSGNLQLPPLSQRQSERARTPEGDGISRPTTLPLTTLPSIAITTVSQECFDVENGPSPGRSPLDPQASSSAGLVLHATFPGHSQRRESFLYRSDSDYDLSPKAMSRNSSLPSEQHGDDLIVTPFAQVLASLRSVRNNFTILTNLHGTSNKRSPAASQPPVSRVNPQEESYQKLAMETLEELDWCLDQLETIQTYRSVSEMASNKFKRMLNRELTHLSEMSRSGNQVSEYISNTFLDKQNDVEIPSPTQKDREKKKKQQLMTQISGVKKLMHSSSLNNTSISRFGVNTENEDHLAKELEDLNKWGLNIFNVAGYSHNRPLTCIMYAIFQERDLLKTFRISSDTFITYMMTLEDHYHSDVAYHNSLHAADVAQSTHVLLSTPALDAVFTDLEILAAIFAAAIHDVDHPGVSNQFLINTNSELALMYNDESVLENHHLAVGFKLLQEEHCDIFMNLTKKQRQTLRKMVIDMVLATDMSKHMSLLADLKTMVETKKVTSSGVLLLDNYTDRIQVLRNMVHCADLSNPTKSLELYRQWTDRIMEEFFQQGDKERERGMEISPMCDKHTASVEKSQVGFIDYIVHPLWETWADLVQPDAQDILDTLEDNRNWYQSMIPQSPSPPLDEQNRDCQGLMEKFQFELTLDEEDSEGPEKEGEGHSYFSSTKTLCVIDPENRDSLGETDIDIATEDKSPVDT
Sequence of Cytochrome P450 2C19 (Homo sapiens) (P33261 whole entry, looked up): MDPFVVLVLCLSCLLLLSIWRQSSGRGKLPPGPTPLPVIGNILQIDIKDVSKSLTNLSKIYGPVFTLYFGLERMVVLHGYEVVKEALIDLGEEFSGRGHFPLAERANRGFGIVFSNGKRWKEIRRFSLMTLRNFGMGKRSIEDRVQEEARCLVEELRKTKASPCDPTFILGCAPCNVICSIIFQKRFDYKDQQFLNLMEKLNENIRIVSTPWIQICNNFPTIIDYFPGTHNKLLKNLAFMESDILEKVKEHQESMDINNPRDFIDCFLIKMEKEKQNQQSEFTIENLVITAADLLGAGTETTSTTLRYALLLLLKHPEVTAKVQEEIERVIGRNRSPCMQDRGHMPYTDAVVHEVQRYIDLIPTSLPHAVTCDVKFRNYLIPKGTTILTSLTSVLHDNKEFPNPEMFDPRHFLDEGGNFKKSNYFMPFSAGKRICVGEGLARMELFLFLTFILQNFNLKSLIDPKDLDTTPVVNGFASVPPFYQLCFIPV
Sequence of Cytochrome P450 2C9 (Homo sapiens) (P11712 whole entry, looked up): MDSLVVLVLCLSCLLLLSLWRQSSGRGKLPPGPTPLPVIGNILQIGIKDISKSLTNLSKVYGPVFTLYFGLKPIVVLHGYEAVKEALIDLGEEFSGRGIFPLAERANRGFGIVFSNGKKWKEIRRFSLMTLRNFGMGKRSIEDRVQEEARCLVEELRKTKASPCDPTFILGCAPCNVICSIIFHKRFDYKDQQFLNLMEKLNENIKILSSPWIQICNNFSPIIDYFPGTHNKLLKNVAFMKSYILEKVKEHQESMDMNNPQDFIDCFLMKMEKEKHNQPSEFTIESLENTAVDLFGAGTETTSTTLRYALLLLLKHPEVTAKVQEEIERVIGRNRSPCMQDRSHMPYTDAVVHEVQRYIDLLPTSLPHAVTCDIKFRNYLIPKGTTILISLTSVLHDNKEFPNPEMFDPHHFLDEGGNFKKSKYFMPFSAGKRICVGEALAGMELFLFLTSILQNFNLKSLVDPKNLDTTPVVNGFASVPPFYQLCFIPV
Sequence of Guanine nucleotide-binding protein G(i) subunit alpha-1 (Homo sapiens) (P63096 whole entry, looked up): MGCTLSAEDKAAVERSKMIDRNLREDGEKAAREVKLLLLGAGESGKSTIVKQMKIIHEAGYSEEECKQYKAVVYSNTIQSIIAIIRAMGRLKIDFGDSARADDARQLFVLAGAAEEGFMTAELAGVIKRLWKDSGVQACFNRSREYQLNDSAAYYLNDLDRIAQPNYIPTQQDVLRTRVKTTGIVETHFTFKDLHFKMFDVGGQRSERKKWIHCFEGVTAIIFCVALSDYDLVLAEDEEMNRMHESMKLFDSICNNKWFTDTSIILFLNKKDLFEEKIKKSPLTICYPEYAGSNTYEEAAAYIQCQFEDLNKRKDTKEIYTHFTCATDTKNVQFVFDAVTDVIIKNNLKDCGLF
Sequence of DNA dC->dU-editing enzyme APOBEC-3G (Homo sapiens) (Q9HC16 whole entry, looked up): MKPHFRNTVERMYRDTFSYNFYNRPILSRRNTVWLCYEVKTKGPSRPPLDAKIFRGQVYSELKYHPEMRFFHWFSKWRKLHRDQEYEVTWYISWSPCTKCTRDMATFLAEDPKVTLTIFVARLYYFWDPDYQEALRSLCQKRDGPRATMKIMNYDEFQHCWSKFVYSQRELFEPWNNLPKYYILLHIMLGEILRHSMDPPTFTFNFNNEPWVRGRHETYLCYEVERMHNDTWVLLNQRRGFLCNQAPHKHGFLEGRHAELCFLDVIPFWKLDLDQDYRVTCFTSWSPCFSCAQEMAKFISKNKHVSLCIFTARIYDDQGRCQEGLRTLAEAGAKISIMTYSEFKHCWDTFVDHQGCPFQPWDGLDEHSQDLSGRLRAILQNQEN
Sequence of Pyruvate kinase (Leishmania mexicana) (Q27686 2-499 E452W): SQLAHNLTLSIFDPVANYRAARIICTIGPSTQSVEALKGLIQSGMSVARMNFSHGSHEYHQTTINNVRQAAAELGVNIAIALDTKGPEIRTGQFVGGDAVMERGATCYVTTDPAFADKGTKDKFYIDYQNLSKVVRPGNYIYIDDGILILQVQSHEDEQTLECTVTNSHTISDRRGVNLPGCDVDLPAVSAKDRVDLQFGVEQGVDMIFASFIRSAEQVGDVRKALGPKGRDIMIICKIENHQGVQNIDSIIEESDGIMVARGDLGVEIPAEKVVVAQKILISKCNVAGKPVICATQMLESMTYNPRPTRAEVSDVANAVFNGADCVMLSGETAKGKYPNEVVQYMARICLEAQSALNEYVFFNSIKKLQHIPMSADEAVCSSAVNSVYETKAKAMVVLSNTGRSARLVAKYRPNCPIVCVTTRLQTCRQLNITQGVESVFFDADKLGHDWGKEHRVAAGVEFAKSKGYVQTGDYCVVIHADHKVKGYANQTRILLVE
Sequence of Cytochrome P450 3A4 (Homo sapiens) (P08684 whole entry, looked up): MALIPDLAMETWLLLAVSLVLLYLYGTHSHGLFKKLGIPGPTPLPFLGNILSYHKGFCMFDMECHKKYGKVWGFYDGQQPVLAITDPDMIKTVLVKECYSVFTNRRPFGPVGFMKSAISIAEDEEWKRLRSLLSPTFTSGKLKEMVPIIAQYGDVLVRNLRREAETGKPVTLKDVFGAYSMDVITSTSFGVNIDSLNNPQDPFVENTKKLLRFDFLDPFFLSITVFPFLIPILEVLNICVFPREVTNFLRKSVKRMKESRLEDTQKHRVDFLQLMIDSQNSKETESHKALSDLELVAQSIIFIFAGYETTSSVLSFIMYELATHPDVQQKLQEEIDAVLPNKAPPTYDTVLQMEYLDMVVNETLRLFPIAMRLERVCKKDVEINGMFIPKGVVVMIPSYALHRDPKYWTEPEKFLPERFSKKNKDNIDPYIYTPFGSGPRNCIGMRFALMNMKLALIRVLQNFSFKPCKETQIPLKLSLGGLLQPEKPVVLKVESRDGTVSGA

Consider `OC12C3C4CC5C6C4C1C6C(C53)N2CCc1cccc(F)c1` (stereo unspecified), for which, in experiment [1], the Potency entry was “inactive”.
In the case of `C[C@H](NC(=O)[C@@H](N)Cc1ccc(O)cc1)C(=O)NCC(=O)N(C)[C@@H](Cc1ccccc1)C(=O)N[C@H](CO)CCS(C)=O` (stereo partly specified), the activity change, negative = inhibition in [1] is 4.8% [at 6.83 µM] (inactive).
`CN(CCc1ccc(Cl)c(Cl)c1)[C@@H]1CCCC[C@@H]1N1CCCC1`: the Potency result in experiment [1] was “inactive”.
As to `CC(C)[C@@]1(NC(=O)[C@@H]2C[C@H]3c4cccc5[nH]cc(c45)C[C@@H]3N(C)C2)O[C@@]2(O)[C@H]3CCCN3C(=O)[C@H](Cc3ccccc3)N2C1=O`, the Potency entry in experiment [2], in [5], in experiment [15] and in experiment [1] was “inactive” each time. The Potency in experiment [3] is > 46 µM (inactive); in [7], 2.51 µM (active) and 6.31 µM (active); in [8] it was 3.98 µM (active) and 5.01 µM (active); in experiment [9] it was 10 µM (active); in [16] it was 35.5 µM (active) and inactive. Also, the result in experiment [4], in experiment [6], in [10], in experiment [11], in experiment [12] and in [13] was inactive. For the same compound, the call in [14] was inactive. For the same compound, the max response in experiment [17] was -30.4% (inactive).
For `Oc1ccc2c3c1O[C@H]1c4c(c5ccccc5n4Cc4ccccc4)C[C@]4(O)[C@H](C2)N(CC2CC2)CC[C@@]314`, the values for the Potency in experiment [2], in experiment [18] and in [3] were 31.6 µM (active), > 46 µM (inactive) and > 46 µM (inactive), respectively. In addition, the Potency entry in [5], in experiment [19], in experiment [20], in experiment [1] and in experiment [16] was “inactive” in each case.
Consider `CCC(Oc1ccc(Cl)cc1)C(=O)OC1CC2CCC(C1)N2C` (stereo unspecified), for which the Potency result in experiment [1] was “inactive”. Also, the Potency in [16] is 8.91 µM (active).
Take `CCCCCOc1c(OC)ccc2cc(C(=O)NCc3ccc4c(c3)OCO4)c(=O)[nH]c12`: in experiment [1], the Potency entry is “inactive”.
